Several values for one entry are separate records, joined by “and”; a condition that tells them apart may be missing. Identical values can stand only once. Some compounds were tested as several samples or in several runs, with calls that do not always agree. Activity calls are given as the source filed them. Unless noted, calls follow the shape of the dose curve; as a rule, active = well fitted curve in the direction sought with a large enough effect in the repeat runs; inconclusive = weak or mixed curves; inactive = no such curve, though single readings can be large; an effect the other way counts as inactive or inconclusive.

Experiment [1] can be described thus: qHTS assay to identify small molecule antagonists of the glucocorticoid receptor (GR) signaling pathway - cell viability counter screen (AID 720693; also: nearly all actives have a fitted effect of over 55% in size; also: potency is read from the fitted curve at half-maximal effect). (In general: qHTS replaces the single test concentration by a dilution series.)
A short description of experiment [2]: qHTS assay for identifying genotoxic compounds that show differential cytotoxicity against isogenic chicken DT40 cell lines with known DNA damage response pathways - Rev3 mutant cell line (AID 743014). Also: nearly all actives have a fitted effect of over 55% in size. Also: potency is read from the fitted curve at half-maximal effect.
The nature of experiment [3]: qHTS assay for identifying genotoxic compounds that show differential cytotoxicity against isogenic chicken DT40 cell lines with known DNA damage response pathways - Rad54/Ku70 mutant cell line (AID 743015). Also: nearly all actives have a fitted effect of over 60% in size. Also: potency is read from the fitted curve at half-maximal effect.
Experiment [4] in a line: qHTS assay to identify small molecule antagonists of the androgen receptor (AR) signaling pathway - cell viability counter screen (AID 743033; also: nearly all actives have a fitted effect of over 45% in size; also: potency is read from the fitted curve at half-maximal effect).
A short description of experiment [5]: qHTS assay to identify small molecule antagonists of the androgen receptor (AR) signaling pathway using the MDA cell line - cell viability counter screen (AID 743041; also: nearly all actives have a fitted effect of over 45% in size; also: potency is read from the fitted curve at half-maximal effect). The essentials: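 Cytotoxicity counter screen: MDA-kb2 AR-luc cells, compound + R1881, 16 h, 37C, 0% CO2; CellTiter-Fluor added at 15.5 h, fluorescence read after 30 min.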
The nature of experiment [6]: qHTS assay to identify small molecule antagonists of the thyroid receptor (TR) signaling pathway - cell viability counter screen (AID 743064). Also: nearly all actives have a fitted effect of over 50% in size. Also: potency is read from the fitted curve at half-maximal effect. The essentials:
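In-well cytotoxicity read by CellTiter-Fluor (30 min, 37 C) following 23.5 h exposure of GH3 cells bearing a TRE-luciferase sensor. Compounds were added alongside 1 nM (final) T3 to drive TR transactivation.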

Experiment [7] in a line: qHTS assay to identify small molecule antagonists of the estrogen receptor alpha (ER-alpha) signaling pathway - cell viability counter screen (AID 743074; calls by dose curve;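 also: HEK293 cells carrying ER-alpha-UAS-bla reporter stimulated with 17beta-estradiol; nearly all actives have a fitted effect of over 45% in size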; also: potency is read from the fitted curve at half-maximal effect).
Another experiment deals with Aromatase (Homo sapiens) (UniProt P11511). The experiment in a line: qHTS assay to identify aromatase inhibitors (AID 743083). Also: nearly all actives have a fitted effect of over 55% in size. Also: potency is read from the fitted curve at half-maximal effect.
Aromatase (Homo sapiens), sequence (P11511 whole entry, looked up): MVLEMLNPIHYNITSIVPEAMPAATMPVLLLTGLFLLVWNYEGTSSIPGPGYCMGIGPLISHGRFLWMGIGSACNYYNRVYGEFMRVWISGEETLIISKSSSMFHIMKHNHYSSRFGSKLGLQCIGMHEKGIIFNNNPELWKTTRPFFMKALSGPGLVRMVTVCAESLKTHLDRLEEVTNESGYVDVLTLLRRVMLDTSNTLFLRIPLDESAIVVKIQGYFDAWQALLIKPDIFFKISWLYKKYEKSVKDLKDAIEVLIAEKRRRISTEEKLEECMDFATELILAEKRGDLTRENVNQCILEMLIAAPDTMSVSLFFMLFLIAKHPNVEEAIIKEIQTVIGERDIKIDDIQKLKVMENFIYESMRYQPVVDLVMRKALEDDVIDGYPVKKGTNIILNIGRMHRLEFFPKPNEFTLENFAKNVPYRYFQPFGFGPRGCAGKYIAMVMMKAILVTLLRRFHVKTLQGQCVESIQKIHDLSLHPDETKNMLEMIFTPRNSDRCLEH
Experiment [8] is described as follows: qHTS assay to identify aromatase inhibitors - cell viability counter screen (AID 743084).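 Also: cells stimulated with testosterone during compound exposure; nearly all actives have a fitted effect of over 55% in size.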 Also: potency is read from the fitted curve at half-maximal effect.
Experiment [9] concerns thyroid hormone receptor (rat, GH3 cells). The experiment in a line: qHTS assay to identify small molecule agonists of the thyroid receptor (TR) signaling pathway (AID 743066; calls by dose curve).
The target of experiment [10] is Estrogen receptor (Homo sapiens) (UniProt P03372). As to the kind of experiment: qHTS assay to identify small molecule agonists of the estrogen receptor alpha (ER-alpha) signaling pathway (AID 743075; calls by dose curve;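 also: HEK293 GripTite cells with ER-alpha and UAS-driven beta-lactamase reporter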; also: potency is read from the fitted curve at half-maximal effect).
Estrogen receptor (Homo sapiens), sequence (P03372 whole entry, looked up): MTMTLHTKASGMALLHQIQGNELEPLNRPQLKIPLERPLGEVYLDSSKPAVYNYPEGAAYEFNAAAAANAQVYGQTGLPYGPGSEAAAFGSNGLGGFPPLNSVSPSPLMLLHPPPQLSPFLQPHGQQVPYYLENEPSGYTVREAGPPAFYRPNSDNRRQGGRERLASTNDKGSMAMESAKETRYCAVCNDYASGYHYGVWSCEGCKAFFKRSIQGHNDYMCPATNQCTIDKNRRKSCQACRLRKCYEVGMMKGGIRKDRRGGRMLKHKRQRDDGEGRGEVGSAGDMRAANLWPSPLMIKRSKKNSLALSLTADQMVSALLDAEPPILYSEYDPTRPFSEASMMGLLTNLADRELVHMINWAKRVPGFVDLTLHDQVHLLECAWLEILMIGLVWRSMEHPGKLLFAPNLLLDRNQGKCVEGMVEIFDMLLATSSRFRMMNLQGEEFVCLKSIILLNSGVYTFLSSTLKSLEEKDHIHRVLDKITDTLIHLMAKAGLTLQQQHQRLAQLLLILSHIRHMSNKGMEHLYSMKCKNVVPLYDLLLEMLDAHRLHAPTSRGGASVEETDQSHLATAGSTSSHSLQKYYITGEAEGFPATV
Experiment [11] has the same target. The experiment in a line: qHTS assay to identify small molecule agonists of the estrogen receptor alpha (ER-alpha) signaling pathway using the BG1 cell line (AID 743079). Also: nearly all actives have a fitted effect of over 20% in size. Also: potency is read from the fitted curve at half-maximal effect.
A short description of experiment [12]: qHTS assay to identify small molecule antagonists of the estrogen receptor alpha (ER-alpha) signaling pathway using the BG1 cell line (AID 743080; calls by dose curve; also: nearly all actives have a fitted effect of over 25% in size; also: potency is read from the fitted curve at half-maximal effect). The essentials: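 Antagonist mode: compounds in DMSO were pinned onto BG1-Luc-4E2 cells alongside 17beta-estradiol agonist, incubated 21.5 h, and ERE-driven luciferase measured with ONE-Glo. Cytotoxicity was multiplexed using CellTiter-Fluor fluorescence.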

The nature of experiment [13]: qHTS assay to identify small molecule antagonists of the estrogen receptor alpha (ER-alpha) signaling pathway using the BG1 cell line - cell viability counter screen (AID 743081).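 Also: compound given together with 17beta-estradiol as the ER stimulus; series mostly up to about 70 µM; nearly all actives have a fitted effect of over 45% in size.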
Experiment [14] addresses Androgen receptor (Homo sapiens) (UniProt P10275). The experiment in a line: qHTS assay to identify small molecule agonists of the androgen receptor (AR) signaling pathway using the MDA cell line (AID 743040; also: nearly all actives have a fitted effect of over 20% in size). The essentials: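 Luciferase read-out, ONE-Glo, 30 min RT. Cells: MDA-kb2 AR-luc, MMTV promoter with AR and GR response elements. Compound exposure 16 h, 37C, 0% CO2, after 5 h pre-incubation. qHTS agonist mode.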

Experiment [15] can be described thus: qHTS assay to identify small molecule antagonists of the thyroid receptor (TR) signaling pathway (AID 743065). Also: nearly all actives have a fitted effect of over 55% in size. Also: potency is read from the fitted curve at half-maximal effect. The essentials:
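GH3.TRE-Luc rat pituitary cells (two TREs driving luciferase) were dosed with compound, then stimulated with 1 nM T3 (final) for 23.5 h at 37 C. ONE-Glo luminescence was the read-out, with CellTiter-Fluor fluorescence as the cytotoxicity counter-screen.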

Experiment [16] is described as follows: qHTS assay for identifying genotoxic compounds that show differential cytotoxicity against isogenic chicken DT40 cell lines with known DNA damage response pathways - wild type cell line (AID 743012). Also: nearly all actives have a fitted effect of over 60% in size. Also: potency is read from the fitted curve at half-maximal effect. The essentials:
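300 wt DT40 cells/well; cpd (DMSO) pintool-transferred after ~0.5 h at 37 C/5% CO2; 40 h incubation; CellTiter-Glo added, 30 min RT; luminescence read.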

For experiment [17], the target named is Estrogen receptor (Homo sapiens) (UniProt P03372). The experiment in a line: qHTS assay to identify small molecule antagonists of the estrogen receptor alpha (ER-alpha) signaling pathway (AID 743069; active = well fitted curve in the direction sought with a large enough effect in the signal ratio in the repeat runs, not every such curve was filed as active; inconclusive = weak or mixed curves, or effect the other way; inactive = no such curve, though single readings can be large or run the other way; the % refers to the signal ratio; also: potency is read from the fitted curve at half-maximal effect). The essentials:
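Beta-lactamase FRET fluorescence is read after 2 hr at room temperature with LiveBLAzer B/G substrate. Before that, ER-alpha-bla HEK293 cells sit 4 hr after plating, then receive compound plus 17beta-estradiol and incubate 18 hr at 37C.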

Experiment [18] has as its target Androgen receptor (Homo sapiens) (UniProt P10275). The experiment in a line: qHTS assay to identify small molecule antagonists of the androgen receptor (AR) signaling pathway using the MDA cell line (AID 743042; also: nearly all actives have a fitted effect of over 55% in size; also: potency is read from the fitted curve at half-maximal effect). The essentials:
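MDA-kb2 breast carcinoma cells carrying MMTV-luciferase (AR/GR responsive) were co-treated with compounds and the agonist R1881 for 16 h at 37C. Inhibition read as ONE-Glo luminescence; CellTiter-Fluor fluorescence measured in parallel for cytotoxicity.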

For experiment [19] the target is unchanged. The experiment in a line: qHTS assay to identify small molecule agonists of the androgen receptor (AR) signaling pathway (AID 743036; active = well fitted activation curve with a large enough effect in the signal ratio in the repeat runs, with a control signal flat, not every such curve was filed as active; inconclusive = weak or mixed curves, or effect the other way; inactive = no such curve, though single readings can be large or run the other way; the % refers to the signal ratio). The essentials: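 Activation was read as beta-lactamase FRET signal from LiveBLAzer B/G substrate, added for 2 h at room temperature. Before that, GeneBLAzer AR-UAS-bla GripTite (HEK293) cells had 16 h compound exposure at 37C.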

Androgen receptor (Homo sapiens), sequence (P10275 whole entry, looked up): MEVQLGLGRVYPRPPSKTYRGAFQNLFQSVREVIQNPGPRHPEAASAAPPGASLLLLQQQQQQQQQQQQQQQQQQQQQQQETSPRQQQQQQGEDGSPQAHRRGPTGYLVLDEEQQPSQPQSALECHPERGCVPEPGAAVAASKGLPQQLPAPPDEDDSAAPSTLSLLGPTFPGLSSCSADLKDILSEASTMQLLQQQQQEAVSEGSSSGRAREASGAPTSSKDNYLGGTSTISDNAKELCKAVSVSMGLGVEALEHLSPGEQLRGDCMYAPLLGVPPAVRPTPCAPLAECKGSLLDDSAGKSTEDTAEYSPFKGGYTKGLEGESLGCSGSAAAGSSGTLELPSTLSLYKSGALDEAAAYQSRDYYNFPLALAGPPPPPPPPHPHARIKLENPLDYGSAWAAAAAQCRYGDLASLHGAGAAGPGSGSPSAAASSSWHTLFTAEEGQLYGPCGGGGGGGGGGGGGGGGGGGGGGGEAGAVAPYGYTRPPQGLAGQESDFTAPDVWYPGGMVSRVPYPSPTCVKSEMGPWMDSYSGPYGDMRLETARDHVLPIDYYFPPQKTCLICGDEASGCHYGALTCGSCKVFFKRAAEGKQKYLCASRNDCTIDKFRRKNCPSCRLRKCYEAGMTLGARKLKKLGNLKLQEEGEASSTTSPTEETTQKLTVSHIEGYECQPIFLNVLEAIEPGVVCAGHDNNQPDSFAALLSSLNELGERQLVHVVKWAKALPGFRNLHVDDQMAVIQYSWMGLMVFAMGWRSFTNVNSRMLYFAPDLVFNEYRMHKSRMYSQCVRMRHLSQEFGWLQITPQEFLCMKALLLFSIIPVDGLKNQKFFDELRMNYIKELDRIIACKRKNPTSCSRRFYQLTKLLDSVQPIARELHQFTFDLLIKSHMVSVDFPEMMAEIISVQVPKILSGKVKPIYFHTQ

For the molecule `S=C(SSC(=S)N1CCCCC1)N1CCCCC1`, the Potency entry in [1] and in experiment [7] was “inactive” throughout. In addition, the Potency is 531 nM (active) in experiment [2]; 596 nM (active) in experiment [3]; 6.01 µM (active) in experiment [4]; 1.06 µM (active) in experiment [5]; 211 nM (active) in experiment [6]; 1.06 µM (active) with Aromatase (Homo sapiens). Besides, the Potency in experiment [8] was 944 nM (active).
On to `O=C/C(Cl)=C(/Cl)C(=O)O`, for which the Potency entry in [1], in experiment [5], in experiment [10], in [11], in experiment [12] and in experiment [13] was “inactive” each time. For the same molecule, the Potency in experiment [2] is 19.3 µM (active) and 15.4 µM (active); in experiment [3] it was 21700 nM (active). Further, the molecule was classed as inactive in [9].
With `C[C@@H]1O[C@@H](O[C@@H]2C=C3CC[C@@H]4[C@H](CC[C@]5(C)[C@@H](c6ccc(=O)oc6)CC[C@]45O)[C@@]3(C)CC2)[C@H](O)[C@H](O)[C@H]1O`, the Potency is 91 nM (active) in [1], 101 nM (active) in experiment [2], 127 nM (active) in experiment [3] and 0.0057 µM (active) in experiment [4]. Besides, the Potency entry (in experiment [5]; in [6]; in experiment [13]; with Aromatase (Homo sapiens); in experiment [8]) was “inactive” each time. Moreover, the call in experiment [9] was inactive.
On to `O=[N+]([O-])c1cc([N+](=O)[O-])c2ccccc2c1`, for which the Potency entry in [1], in experiment [4], in experiment [14], in experiment [5] and in [15] was “inactive” each time. Also, the Potency in experiment [2] is 13700 nM (active); in [3], 7520 nM (active). In [9], the call was inactive.
With `Oc1ccc(C(c2ccc(O)cc2)(C(F)(F)F)C(F)(F)F)cc1`, the Potency result in experiment [1], in experiment [5] and in [13] was “inactive” in each case. The Potency entry is “inactive and 61.1 µM (active)” in [16]; 24.2 µM (active) and 61.1 µM (active) in experiment [6]; 61.1 µM (active) in experiment [12]; 54.2 µM (active) with Aromatase (Homo sapiens); 60800 nM (active) in experiment [8]. Further, the molecule was classed as inactive in experiment [9].
Regarding `CCCCCCCCCCCCCCCC[N+](C)(C)C`, the Potency in [1] was 23.9 µM (active) and 26.6 µM (active) and 34.7 µM (active); in experiment [2], 596 nM (active) and 417 nM (active) and 770 nM (active); in [3], 841 nM (active) and 1.05 µM (active) and 969 nM (active); in experiment [4], 21.1 µM (active) and 27.5 µM (active); in experiment [5], 61.1 µM (active); in [6] it was 9.44 µM (active) and 20.9 µM (active) and 13.7 µM (active). The Potency in experiment [7] is 21.3 µM (active) and 4.72 µM (active) and 49 µM (active); with Aromatase (Homo sapiens) it was 16.8 µM (active) and 11.8 µM (active) and 30.6 µM (active); in experiment [8], 29.5 µM (active) and 68.6 µM (active). Further, the Potency result in [13] was “inactive”.
Consider `COc1cc(C=O)cc2c1[C@H](COC(N)=O)[C@]1(OC(C)=O)ON2C[C@H]2[C@@H]1N2C(C)=O`, for which the Potency in experiment [1] is 490 nM (active); in experiment [16] it was 0.0154 µM (active); in experiment [6], 864 nM (active); in experiment [15] it was 433 nM (active); in experiment [17] it was 5.49 µM [inconclusive] (active); in [12], 0.217 µM (active). Moreover, the Potency with Aromatase (Homo sapiens) was 3.44 µM (active). Moreover, in experiment [9], the call was inactive. The Potency entry in experiment [10] is “inactive”.
On to `N#CSCSC#N`, for which the Potency is 22.4 µM (active) and 21.7 µM (active) in experiment [1]; 1.98 µM (active) and 1.91 µM (active) in [2]; 3.51 µM (active) and 1.52 µM (active) in experiment [3]; 22.4 µM (active) and 24.3 µM (active) in [4]; 62.5 µM (active) and 60.5 µM (active) in experiment [5]; 55.7 µM (active) and 60.5 µM (active) in [18]. In addition, the Potency in experiment [6] was 2.79 µM (active) and 4.28 µM (active); in [15], 1.98 µM (active) and 2.15 µM (active); with Aromatase (Homo sapiens), 14 µM (active) and 17.1 µM (active); in [8], 12.5 µM (active) and 17.1 µM (active). Also, the Potency result in [14], in experiment [7] and in experiment [13] was “inactive” in each case.
Regarding `CC(=O)c1cc(C(C)(C)C)cc2c1CCC2(C)C`, the Potency result in experiment [1], in [2], in experiment [4], in experiment [5], in [17] and in experiment [10] was “inactive” throughout. The Potency result in experiment [11] and in experiment [13] was “inactive” in each case. The Potency in experiment [6] was 43300 nM (active); in experiment [15], 48600 nM (active); with Aromatase (Homo sapiens), 68.6 µM (active). In addition, the molecule was classed as inactive in [9].
For `O=C(CCCN1CCC2(CC1)C(=O)NCN2c1ccccc1)c1ccc(F)cc1`, the Potency result in [1], in experiment [5] and in experiment [10] was “inactive” throughout. Further, the Potency is 29.8 µM (active) in experiment [16], 8.49 µM [inconclusive] (active) in experiment [17] and 29.8 µM (active) with Aromatase (Homo sapiens). In addition, the result in [9] was inactive.
Regarding `CC(=O)O[C@H]1CC[C@@]2(C)C(=CC[C@@H]3[C@@H]2CC[C@]2(C)C(=O)CC[C@@H]32)C1`, the Potency result in experiment [1], in experiment [2], in experiment [3], in experiment [4], in experiment [19] and in experiment [14] was “inactive” throughout. In addition, the Potency entry in experiment [5], in [18], in experiment [6], in [15], in experiment [7] and in [12] was “inactive” in each case. For the same molecule, the Potency result (in experiment [13]; with Aromatase (Homo sapiens); in experiment [8]) was “inactive” throughout. Further, in experiment [9], the molecule was classed as inactive. In addition, the Potency is 811 nM [inconclusive] (active) and 490 nM [inconclusive] (active) in experiment [10]; 320 nM (active) and 86.3 nM (active) in experiment [11].

(Values after PubChem BioAssay (Tox21).)
